# Source: PubChem BioAssay
# NPC1 promoter act – NPC1 promoter activation. 320,000 compounds, 2.4% hits. Potency, µM (top dose mostly 9.22 µM), actives largely listed as activators. Huh7 NPC1 promoter luciferase reporter, 24 h. AID 485313; also: nearly all actives have a fitted effect of over 60% in size
#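 NPC1 promoter–luciferase Huh7 cells; 24 h compound; luminescence.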
# SMN2 splice enh – enhancers of SMN2 splice variant expression; 210,000 compounds, 2.8% hits; AID 1458; Potency, µM (doses to about 46.1 µM), actives largely listed as activators; HEK293 SMN2-luciferase splicing reporter, luminescence, 30-36 h; also: nearly all actives have a fitted effect of over 55% in size
#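 HEK293 cells carry an SMN2 minigene-luciferase reporter in which exon 7 inclusion puts luciferase in frame. Cells were seeded at 2000 cells/well, attached for 10-12 hours, then exposed to compounds for 30-36 hours at 37C before ONE-Glo luminescence.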
# Rab9 promoter act – activates the Rab9 promoter. Potency, µM (titrated, usually from 9.22 µM), hits mostly activators. AID 485297. 320,000 compounds, 2.8% hits. Huh7 Rab9 promoter-luciferase reporter, luminescence, 24 h; also: nearly all actives have a fitted effect of over 60% in size
#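 Huh7 cells stably carrying Rab9 promoter–luciferase reporter, plated 1500 cells/well, compound added after 2 h and incubated 24 h at 37 °C; luciferase luminescence then read after 10 min with detection reagent.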
# ELG1 genotoxic – induces genotoxicity in HEK293T cells with luciferase-tagged ELG1; HEK293T ELG1-luciferase reporter, luminescence, 16 h; 330,000 compounds, 1.3% hits; Potency, µM (doses to about 46 µM), hits mostly activators; also: nearly all actives have a fitted effect of over 60% in size
#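 Screening used a luciferase reporter fused to human ELG1 in HEK293T cells. Luminescence was read on a CCD plate imager after 16 hr exposure and 30 min ONE-Glo incubation.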
# FLuc counter – counter-screen for miR-21 project: firefly luciferase inhibitors or activators; AID 588342; P08659; 360,000 compounds, 6.9% hits; Potency, µM (series often up to 57.5 µM), usual class: inhibitors; purified FLuc, Km substrates, luminescence inhibition; also: nearly all actives have a fitted effect of over 55% in size
# Target sequence (P08659 whole entry, looked up): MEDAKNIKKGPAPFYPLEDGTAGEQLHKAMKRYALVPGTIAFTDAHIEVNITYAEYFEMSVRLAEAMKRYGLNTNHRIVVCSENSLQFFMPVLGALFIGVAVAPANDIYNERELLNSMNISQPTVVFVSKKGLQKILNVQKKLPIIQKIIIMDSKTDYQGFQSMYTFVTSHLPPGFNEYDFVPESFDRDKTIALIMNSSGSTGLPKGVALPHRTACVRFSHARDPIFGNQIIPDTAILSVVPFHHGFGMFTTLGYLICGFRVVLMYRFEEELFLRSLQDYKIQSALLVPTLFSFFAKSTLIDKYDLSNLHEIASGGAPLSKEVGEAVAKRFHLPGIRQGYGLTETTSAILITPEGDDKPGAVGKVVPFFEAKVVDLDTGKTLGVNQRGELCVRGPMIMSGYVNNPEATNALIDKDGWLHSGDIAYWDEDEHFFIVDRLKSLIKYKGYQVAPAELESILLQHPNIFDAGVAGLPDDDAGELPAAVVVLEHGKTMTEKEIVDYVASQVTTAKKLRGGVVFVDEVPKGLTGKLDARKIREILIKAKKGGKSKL
#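 Purified P. pyralis luciferase, 10 nM final, with Km-level 10 uM D-luciferin and 10 uM ATP in 50 mM Tris acetate pH 7.5, 10 mM Mg acetate, 0.01% Tween-20, 0.05% BSA; 6-point qHTS titration about 60 µM downward; luminescence read.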
# Luc counter – Kinase-Glo luciferase inhibition (counter-screen). Q27757. Kinase-Glo luciferase, ATP luminescence, 8 min. Potency, µM (series often up to 38.3 µM), hits mostly inhibitors. 200,000 compounds, 0.28% hits. AID 1379; also: nearly all actives have a fitted effect of over 60% in size
#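 Kinase-Glo luciferase light output from ATP and luciferin was measured with 10 uM ATP, within the enzyme's linear range. Buffer: 50 mM imidazole pH 7.2, 50 mM KCl, 7 mM MgCl2, 0.01% Tween 20, 0.05% BSA; luminescence read after 8 min at ambient temperature.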
# Numbers stand for hits; . = inactive; ? = inconclusive; / = no result given; [ ] = dose if it differs, or a comment. Hits are enriched below; roughly 7.3% of the tested compounds scored in any of these assays. Calls follow the shape of the dose curve; as a rule, active = well fitted curve in the direction sought with a large enough effect; inconclusive = small, poorly fitted or top-dose-only effect, or another doubt; inactive = no such curve, though single readings can be large; an effect the other way counts as inactive or inconclusive.
SMILES,NPC1 promoter act,SMN2 splice enh,Rab9 promoter act,ELG1 genotoxic,FLuc counter,Luc counter
CCc1ccc(NC(=O)C2CCCN(S(=O)(=O)c3cccc4nonc34)C2)cc1 (stereo not given),/,.,/,/,.,/
CCCCc1c(O)nc(SC2CC(=O)N(c3ccc(C(=O)OCC)cc3)C2=O)[nH]c1=O (stereo not given),.,/,.,.,21µM,/
COC(=O)C1=C(C)NC(C)=C(C(=O)OC)C1c1ccc2ccccc2n1,.,.,.,.,.,.
CCO/N=C(\N)c1[nH]ncc1Br,.,/,.,.,.,/
CN1CCN(NC(=O)c2cn(-c3ccccc3)nc2-c2cccs2)CC1,.,.,.,.,?,.
O=C1/C(=C/c2ccc([N+](=O)[O-])cc2)CCC1C1CCCC1 (stereo not given),.,/,.[1.84 µM],.,0.76µM,/
Cc1c(/C=C/C(=O)c2ccc(C(C)C)cc2)cnn1C,.,.,?,?,1.9µM,.
CC(=O)C1=C(O)C(=O)N(Cc2ccco2)C1c1ccc2c(c1)OCO2 (stereo not given),.,.,.,.,.,.
Cc1cccc(NC(=O)/C(C#N)=C/c2ccc(F)cc2)n1,.,/,.,.,5.36µM,/
O=C(NC12CC3CC(CC(C3)C1)C2)c1ccco1,.,/,.,.,.,/
C=CCSc1n[nH]c(-c2ccccc2)n1,.,.,.,?,?,.
Cc1ccc(NC(=O)CNC(=O)c2ccc(C)o2)cc1,.,/,.,.,.,/
CN(C)/C=C/C(=O)c1cnc(-c2cccc(Cl)c2)s1,3.2µM,14µM,1.3µM,?,12µM,.
O=C(CCS(=O)(=O)c1ccccc1)N1CCN(c2ccccc2F)CC1,1.78µM,/,1.26µM,8.2µM,10.7µM,/
Cc1ccc(-c2csc3nc(-c4ccncc4)[nH]c(=O)c23)cc1,.,/,.,.,.,/
CCCN(CCC)CCCNc1ccc(C(=O)Nc2cccc(OC)c2)cc1[N+](=O)[O-],.,.,.,.,.,.
COc1ccc([N+](=O)[O-])cc1C1NN=C(c2ccccc2O)S1 (stereo not given),.,.,.,.,?,.
CC(C)(C)NC(=O)c1sccc1C(=O)O,.,.,.,.,15µM,.
CC(C)(C)OC(=O)N1CCCC1C(=O)O (stereo not given),.,.,.,.,.,.
O=C(Nc1ccc(N2CCCC2)c(Cl)c1)c1cccs1,0.708µM,2.82µM,0.447µM,2.31µM,2.39µM,?
COc1ccc(-c2csc(N3C(=O)CNC3=S)n2)cc1,0.562µM,1.26µM,0.501µM,3.26µM,0.849µM,.
COc1cc(C(=O)OC(C)C(=O)Nc2ccc3c(c2)OCCO3)cc(OC)c1OC (stereo not given),/,/,/,.,/,/
CC(=O)c1ccc(NC(=O)N2CCc3ccccc3C2)cc1,.,22µM,?,.,?,.
CCOc1cccc(-c2nc3ccccc3c(=O)o2)c1,/,?,/,/,5.4µM,/
COc1ccc2c(c1)NC(=O)CC(c1ccccc1)=N2,?,.,.,16µM,?,.
SMILES,NPC1 promoter act,SMN2 splice enh,Rab9 promoter act,ELG1 genotoxic,FLuc counter,Luc counter
CCOC(=O)Cc1csc(N/N=C/c2ccc(Cl)cc2)n1,.,/,.,.,?,/
COc1ccc(Nc2cnn(-c3nc4ccccc4s3)c(=O)c2Cl)cc1,?,10µM,?,?,11µM,?
O=C(O)C(=O)/C(=C\c1ccc(Cl)cc1)c1ccc2ccccc2n1,.,13µM,.,?,?,.
N/C(=N/OC(=O)c1ccc(Cl)cc1)c1ncc([N+](=O)[O-])s1,.,/,?,.,?,/
C=CCc1cccc2cc(-c3nc4ccc(C(=O)O)cc4[nH]3)c(=O)oc12,/,/,/,/,0.426µM,/
O=C(NCc1ccco1)[C@@H]1CCCN1C(=O)c1cccs1,.,?,.,.,.,.
CCOC(=O)CNC(=O)c1ccc(OCC(F)(F)F)cc1,?,13µM,2µM,.,?,?
S=C(c1ccc(-c2ccc(Br)cc2)o1)N1CCOCC1,3.5µM,/,2µM,?,3µM,/
CCOc1c(OC(C)=O)ccc(/C=C/c2ccc3cccc(OC)c3n2)c1[N+](=O)[O-],?,?,.,.,6.01µM,.
COc1ccccc1NC(=O)Nc1cccc(NC(C)=O)c1,.,/,.,.,?,/
Cc1c(/C=C/C(=O)c2ccccc2)cnn1C,?,?,?,?,4.8µM,?
CCOC(=O)c1ccc(NC(=O)Nc2c(C)nn(C)c2C)cc1,.,.,.,.,.,.
COc1cccc(/C=N/NC(=O)c2ccc3nc[nH]c3c2)c1,.,/,.,.,15µM,/
CNc1nc(Nc2ccc(Br)cc2)nc(N)c1[N+](=O)[O-],?,.,3.5µM,?,.,.
CCc1ccc(-c2nn(CC(=O)NC3CCCCC3)c3c2cnc2ccc(F)cc23)cc1,/,/,/,/,.,/
CN(CC(=O)Nc1cccc(F)c1)C(=O)c1ccc(OCc2cn3ccccc3n2)cc1,/,/,/,.,/,/
Nc1c(C(=O)c2cccs2)oc2ccccc12,?,?,.,.,15µM,.
Cc1ccccc1OCC1Cc2c(nc(N)c(C#N)c2N)O1 (stereo not given),?,/,?,?,13.5µM,/
CCC(C)c1ccccc1NC(=O)C1CCCO1 (stereo not given),.,.,.,.,.,.
Cc1ccsc1/C=N/NC(=O)c1nnn(-c2nonc2N)c1-c1ccc2c(c1)OCO2,.,/,.,.,.,/
COc1cc(CNCc2ccccn2)ccc1OCc1ccc(Cl)c(Cl)c1,.,.,.,.,16.9µM,.
COc1ccccc1CN(C)C(=O)CSc1nnc(C2CC2)n1C1CC1,.,/,.,.,.,/
CCS(=O)(=O)CCSc1nc2ccccc2o1,.,.,.,.,.,.
COc1ccc(-c2noc(CN(C(=O)C(C)(C)C)C(C)C)n2)cc1,.,.,.,14.6µM,?,.
C/C(=N\OCC(=O)NCC(F)(F)F)c1cc2ccccc2o1,.,?,.,?,?,.
SMILES,NPC1 promoter act,SMN2 splice enh,Rab9 promoter act,ELG1 genotoxic,FLuc counter,Luc counter
CCOc1ccc(NC(=O)CN(c2ccc([N+](=O)[O-])cc2)S(=O)(=O)c2ccccc2)cc1,.,.,.,.,.,.
N/C(=N\OC(=O)Nc1ccc(Cl)cc1)c1ncc(C(F)(F)F)cc1Cl,.,.,.,?,?,.
COc1cc(/C=N/NC2=NS(=O)(=O)c3ccccc32)cc(OC)c1OC,.,/,.,.,?,/
COc1ccc2cc(-c3nc4ccc(C(=O)O)cc4[nH]3)c(=O)oc2c1,/,/,/,/,0.12µM,/
OCCNc1nc(Nc2ccc(Br)cc2)nc2ccccc12,.,.,.,.,17µM,.
CN(CC(=O)Nc1ccc(F)cc1)C(=O)C1CCCC1,.,/,.,.,.,/
